In the library only some 6.8% were active in any assay of this set; here they are far more common.
MCF10A rerep = DNA re-replication induction in MCF 10a cells; hit rate 2.9% among 350,000; Potency, µM (titrated, usually from 46.1 µM), inactives show top-dose activity, positive = re-replication, actives largely listed as activators; MCF 10A DNA re-replication, Hoechst nuclear intensity, 48 h; AID 624296; note: % of control where 0% means no effect; nearly all actives have a fitted effect of over 50% in size
TSG101-PTAP inh = blocks PTAP/TSG101 interaction to inhibit HIV-1 budding. Q99816. Fluorescence polarization, FITC-PTAP peptide / Tsg101 binding. Potency, µM (doses to about 115 µM), for the others: at the top dose activity change, negative = inhibition, most hits filed as inhibitors. 340,000 tested, under 10 active. AID 493005; active = well fitted inhibition curve with a large enough effect in the main read-out, with a control signal flat, not every such curve was filed as active; inconclusive = small, poorly fitted or top-dose-only effect, or effect the other way, or a change in a side signal; inactive = no such curve, though single readings can be large or run the other way; note: % of control where 0% means no effect
Target sequence (Q99816 whole entry, looked up): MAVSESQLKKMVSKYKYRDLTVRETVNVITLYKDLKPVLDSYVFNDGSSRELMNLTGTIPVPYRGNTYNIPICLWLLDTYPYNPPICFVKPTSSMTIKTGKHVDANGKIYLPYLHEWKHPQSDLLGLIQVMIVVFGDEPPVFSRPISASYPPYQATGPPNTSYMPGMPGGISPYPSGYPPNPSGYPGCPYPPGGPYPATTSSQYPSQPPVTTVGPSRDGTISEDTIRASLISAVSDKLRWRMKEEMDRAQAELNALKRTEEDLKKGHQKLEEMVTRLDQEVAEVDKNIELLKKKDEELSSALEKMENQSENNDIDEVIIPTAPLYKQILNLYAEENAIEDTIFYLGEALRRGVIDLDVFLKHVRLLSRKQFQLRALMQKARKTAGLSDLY
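Tsg101 binding domain (10 uM final) was mixed with compound and a FITC-labeled PTAP peptide (50 nM final) in HEPES pH 7.5 buffer with NaCl, Tween 20, EDTA and TCEP; fluorescence polarization was read after 20 min at r.t.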
KB-3-1 cytotox = kills parental KB-3-1 adenocarcinoma cells | hit rate 1.4% among 400,000 | KB-3-1 viability, CellTiter-Glo ATP luminescence, 72 h | Potency, µM (top dose mostly 46.1 µM), most hits filed as cytotoxic; note: % is set by controls: 0 for no effect and ±100 for the full control effect; nearly all actives have a fitted effect of over 60% in size
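Here the drug-naive KB-3-1 line serves as comparator for MDR sub-line selectivity; cells received compound titrations, 72 h at 37 °C, then CellTiter-Glo readout.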
SW480 rerep = inducers of DNA re-replication in SW480 colon cancer cells; SW480 DNA re-replication, Hoechst DNA content imaging, 48 h; Potency, µM (series often up to 46.1 µM), for inactives: at the top dose re-replication activation, most hits filed as activators; hit rate 1.8% among 340,000; note: % of control where 0% means no effect; nearly all actives have a fitted effect of over 55% in size
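Hoechst fluorescence of nuclei (405 nm excitation, 500-530 nm emission) measured by plate-scanning imager after 48 hr compound exposure at 37 C; re-replication scored as increased number of nuclei with elevated intensity.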
KB-V1 cytotox = KB-V1 MDR subline cytotoxicity. KB-V1 MDR cells viability, CellTiter-Glo, 72 h. Potency, µM (doses to about 46.1 µM), usual class: cytotoxic. hit rate 3.4% among 400,000; note: % is set by controls: 0 for no effect and ±100 for the full control effect; nearly all actives have a fitted effect of over 60% in size
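KB-V1 cells (P-gp-expressing MDR subline of KB-3-1) in phenol-red-free DMEM with 10% FBS were exposed to library compounds over a concentration series for 72 h at 37 degrees C. Viability read by CellTiter-Glo luminescence; concentration-effect curves fitted after normalization.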
PINK1 expr mod = PINK1 expression modulation. PINK1 immunofluorescence, high-content cytometry, 24 h. Potency, µM (doses to about 76.6 µM), inactives show top-dose activation (PINK1 increase), hits mostly activators. hit rate 0.2% among 410,000. AID 624263; active = well fitted activation curve with a large enough effect; inconclusive = small, poorly fitted or top-dose-only effect; cell line not stated here; note: % of control where 0% means no effect; nearly all actives have a fitted effect of over 65% in size
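Measures PINK1 amount and localization on or inside mitochondria by immunofluorescence. Stable cells get compounds at 5 concentrations for 24 hours before fixation and staining; CCCP controls included.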
Numbers without * were called inactive; ! = a repeat was not active; [ ] = dose if it differs, or a comment. Unless noted, calls come from the whole dose curve; as a rule, active = well fitted curve in the direction sought with a large enough effect; inconclusive = small, poorly fitted or top-dose-only effect, or another doubt; inactive = no such curve, though single readings can be large; an effect the other way counts as inactive or inconclusive. Potency is the fitted concentration of half-maximal effect.

O=C1C(Nc2ccc(O)cc2)=C/C(=N/S(=O)(=O)c2cccs2)c2ccccc21 was read as MCF10A rerep inconclusive, TSG101-PTAP inh -12%, KB-3-1 cytotox 3.3µM*, SW480 rerep 5.2µM*, KB-V1 cytotox 13µM* and PINK1 expr mod -2%.
Screening COc1ccc(OCCn2cc(C=O)c3ccccc32)cc1 returned MCF10A rerep inconclusive, TSG101-PTAP inh -1%, KB-3-1 cytotox inactive, SW480 rerep -7%, KB-V1 cytotox inactive and PINK1 expr mod 0%.
COC(=O)[C@@]1(Cc2ccc(F)cc2)[C@H]2c3cc(C(=O)N(C)C)n(Cc4ccc(C)o4)c3C[C@H]2CN1C(=O)c1ccccc1 was read as KB-3-1 cytotox inconclusive, KB-V1 cytotox 16µM* and PINK1 expr mod 16%.
For Cc1ccc(-n2cccc2C(=S)N=P(N(C)C)(N(C)C)N(C)C)cc1 the results were MCF10A rerep inconclusive, TSG101-PTAP inh -1%, KB-3-1 cytotox 8.2µM*, SW480 rerep inconclusive, KB-V1 cytotox 3.3µM* and PINK1 expr mod inconclusive.
Screening CCOC(=O)c1c(NC(=O)c2cccs2)sc(C)c1CC returned MCF10A rerep 6%, TSG101-PTAP inh -1%, KB-3-1 cytotox inactive, SW480 rerep inconclusive, KB-V1 cytotox inactive and PINK1 expr mod -1%[38.3 µM].
`CCN(C(=O)Cn1c(=O)oc2cc(S(=O)(=O)N3CCCCCC3)ccc21)c1cccc(C)c1` gave PINK1 expr mod 0%.
`O=C(CN1C(=O)C(=O)N(Cc2ccccc2)C1=O)Nc1cc(Cl)cc(Cl)c1` gave MCF10A rerep inconclusive, TSG101-PTAP inh -3%, KB-3-1 cytotox 23µM*, SW480 rerep 18µM*, KB-V1 cytotox inconclusive and PINK1 expr mod 2%.
Screening COc1ccc(Cl)c(N2CCN(CCCNC(=O)Nc3ccc(C)cc3)CC2)c1 returned MCF10A rerep 30%, TSG101-PTAP inh -4%, KB-3-1 cytotox 23µM*, SW480 rerep inconclusive, KB-V1 cytotox inactive and PINK1 expr mod -4%.
Screening COc1cccc(CNc2nc3ccc(C)cc3n3cnnc23)c1 returned MCF10A rerep -2%, TSG101-PTAP inh 1%, KB-3-1 cytotox inactive, SW480 rerep -7%, KB-V1 cytotox inactive and PINK1 expr mod 40µM*.
`Cc1ccc(NC(=O)CSc2nc(-c3ccco3)cc(C(F)(F)F)n2)cc1C` gave MCF10A rerep 1.2µM*, TSG101-PTAP inh 1%, KB-3-1 cytotox 4.1µM*!, SW480 rerep 2.6µM*, KB-V1 cytotox 4.1µM* and PINK1 expr mod inconclusive.
Cc1cccc(NC2=NC(C)(C)N=C(N)N2)c1 was read as MCF10A rerep -3%, TSG101-PTAP inh -2%, KB-3-1 cytotox 1.6µM*, SW480 rerep 1%, KB-V1 cytotox inactive and PINK1 expr mod -1%.
Screening COc1ccc(-c2ccnc(SCC(=O)c3ccc(OC)c(OC)c3)n2)cc1 returned MCF10A rerep -1%, TSG101-PTAP inh -1%, KB-3-1 cytotox inactive, SW480 rerep 7%, KB-V1 cytotox 16µM* and PINK1 expr mod 11%.
`NC(=O)c1cccc2ccccc12` gave MCF10A rerep 8%, TSG101-PTAP inh -4%, KB-3-1 cytotox inactive, SW480 rerep 3%, KB-V1 cytotox inactive and PINK1 expr mod 1%.
Screening CCC(C)(C(=O)NC1CCCCC1)N(Cc1ccco1)C(=O)c1ccc2c(c1)OCO2 (stereo not given) returned MCF10A rerep 0%, TSG101-PTAP inh -3%, KB-3-1 cytotox inactive, SW480 rerep -2%, KB-V1 cytotox 12µM* and PINK1 expr mod -1%.
Screening Cc1ccc(-c2cnc(C3CC3)o2)cc1S(=O)(=O)Nc1ccc(F)cc1Cl returned KB-3-1 cytotox inactive, KB-V1 cytotox inconclusive and PINK1 expr mod 1%.
COc1cc(-c2nc(C(=O)NCC3CCCO3)cc3c2[nH]c2ccccc23)cc(OC)c1OC (stereo not given) was read as MCF10A rerep inconclusive, TSG101-PTAP inh -5%, KB-3-1 cytotox inactive, SW480 rerep -3%, KB-V1 cytotox inconclusive and PINK1 expr mod -1%.
Cc1ccnc(NC(c2cc(C)ccc2O)c2ccc3cccnc3c2O)c1 (stereo not given) was read as PINK1 expr mod 1%.
`COc1ccc(C2=C(C(C)=O)Sc3nnc(-c4ccc(Cl)cc4)n3N2C(C)=O)cc1OC` gave PINK1 expr mod 2%.
For c1ccc(Oc2ccc(-c3ccnc4nc(N5CCOCC5)nn34)cc2)cc1 the results were MCF10A rerep 18µM*, TSG101-PTAP inh -2%, KB-3-1 cytotox inactive, SW480 rerep 16µM*, KB-V1 cytotox inconclusive and PINK1 expr mod -3%.
`O=C1OC(c2cccs2)=N/C1=C\c1ccc(-c2cccc(Cl)c2)o1` gave MCF10A rerep inconclusive, TSG101-PTAP inh 14%, KB-3-1 cytotox inactive, SW480 rerep 1%, KB-V1 cytotox inactive and PINK1 expr mod 22%[38.3 µM].
Cc1ccccc1/C=C/c1nc2ccccc2c(=O)[nH]1 was read as MCF10A rerep 18µM*, TSG101-PTAP inh -3%, KB-3-1 cytotox inconclusive, SW480 rerep inconclusive, KB-V1 cytotox inconclusive and PINK1 expr mod 10%.
`COc1ccc(-n2nc(C(=O)NCC(=O)NCC3CCCO3)c3ccccc3c2=O)cc1Cl` (stereo not given) gave MCF10A rerep 6%, TSG101-PTAP inh -6%, KB-3-1 cytotox inactive, SW480 rerep 0%, KB-V1 cytotox 9.2µM* and PINK1 expr mod -5%.
`Cc1c2cnn(CC(=O)N3CCN(c4ccc(F)cc4)CC3)c(=O)c2c(C)n1Cc1ccc(F)cc1` gave KB-3-1 cytotox inactive, KB-V1 cytotox inactive and PINK1 expr mod 0%.
CCC(c1nc2ccccc2c(=O)n1-c1nc2ccccc2s1)N1C(=O)c2ccccc2C1=O (stereo not given) was read as MCF10A rerep -50%, TSG101-PTAP inh -2%, KB-3-1 cytotox inconclusive, SW480 rerep 7.3µM*, KB-V1 cytotox 3.7µM* and PINK1 expr mod 4%.
O=C(NCc1ccccc1)c1cnc2n(c1=O)CCS2 was read as MCF10A rerep 6%, TSG101-PTAP inh -1%, KB-3-1 cytotox inactive, SW480 rerep inconclusive, KB-V1 cytotox inactive and PINK1 expr mod -1%.

Source: PubChem (National Center for Advancing Translational Sciences (NCATS))
